# Records with an inconclusive call do not appear. Where a call stands in place of a potency, no number is given. Unmarked numbers belong to inactive results. Calls of active or inactive are those of the source. Calls come from the whole dose curve; as a rule, active = well fitted activation curve with a large enough effect in the repeat runs; inconclusive = weak or mixed curves; inactive = no such curve, though single readings can be large or run the other way.
# Target: Nuclear receptor subfamily 1 group I member 2 (Homo sapiens) (UniProt O75469)
# Sequence (O75469 whole entry, looked up): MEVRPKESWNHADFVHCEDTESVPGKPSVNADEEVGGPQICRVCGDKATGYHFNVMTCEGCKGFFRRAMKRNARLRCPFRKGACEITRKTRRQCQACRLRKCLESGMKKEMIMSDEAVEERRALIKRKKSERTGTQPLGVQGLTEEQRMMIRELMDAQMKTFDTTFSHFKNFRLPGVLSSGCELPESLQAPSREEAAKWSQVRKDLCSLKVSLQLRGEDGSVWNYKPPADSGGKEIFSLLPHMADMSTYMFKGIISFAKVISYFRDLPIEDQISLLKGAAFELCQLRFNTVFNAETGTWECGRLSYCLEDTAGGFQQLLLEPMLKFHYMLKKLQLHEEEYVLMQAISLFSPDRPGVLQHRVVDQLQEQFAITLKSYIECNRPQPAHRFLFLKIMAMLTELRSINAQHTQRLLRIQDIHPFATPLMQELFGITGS
# Assay: Human pregnane X receptor (PXR) small molecule agonists, qHTS assay (AID 1346982); note: nearly all actives have a fitted effect of over 35% in size
# Settings: PXR-Luc HepG2, CYP3A4 luciferase reporter, 24 h; series mostly up to 92.4 µM
# Description: National Center for Advancing Translational Sciences [NCATS]
# NIH Chemical Genomics Center [NCGC]
# U.S. Environmental Protection Agency [EPA]
# National Institutes of Environmental Health Sciences [NIEHS]
# National Toxicology Program [NTP]
# The human pregnane X receptor (hPXR) regulates the expression of several drug metabolizing enzymes and induction of these proteins is a major mechanism for developing drug resistance in cancer. One such key enzyme catalyzing the drug metabolism is cytochrome P450 3A4 (CYP3A4). Changes in CYP3A4 expression affect drug metabolism, thereby reducing the therapeutic efficacy and altering toxicological response to a drug and which finally causes adverse drug interaction. To screen Tox21 libraries for compounds that activate hPXR-mediated CYP3A4 gene expression, PXR-Luc HepG2 cells were used.
# PXR-Luc HepG2 cells were dispensed at 2,000 per well in 5uL of assay medium containing 5% charcoal-stripped FBS into white solid bottom 1536-well plates (Corning Life Sciences, Corning, NY) using a Multidrop Combi (Thermo Scientific, Waltham, MA) dispenser. The assay plates were incubated at 37 C and 5% CO2 for 5hr, and then 23nL of compounds dissolved in DMSO and positive control were transferred using a Pintool station (Wako, San Diego, CA). The assay plates were incubated at 37C and 5% CO2 for 24hr. For luciferase read, 4uL of ONE-Glo reagent (Promega Corporation, Madison, WI) was added to each well of the assay plates using Flying Reagent Dispenser (FRD, Aurora Discovery, San Diego, CA) and incubated the assay plates at room temperature for 30min. The luminescence signal was quantified using a ViewLux plate reader (Perkin Elmer, Shelton, CT).
# Potency is the fitted concentration of half-maximal effect.
Compound,Potency,activation
C=CCOC(=O)CCCCCCCC,inactive,
N[C@H]1C(O)O[C@H](CO)[C@@H](O)[C@@H]1O (stereo not given in full),inactive,
CN(C)c1ccncc1,inactive,
Clc1ccc2c(c1)Nc1ccccc1S2,33.5 µM (active),
CCN1CCN(C(=O)N[C@@H](C(=O)N[C@@H]2C(=O)N3[C@@H]2SC(C)(C)[C@H]3C(=O)O)c2ccccc2)C(=O)C1=O,inactive,
CCCCCCC(=O)c1ccccc1,inactive,
O=Cc1ccc(C(=O)O)cc1,inactive,
Clc1cc(Cl)c(Cl)c(Cl)c1Cl,inactive,
O=C(O)Cc1ccccc1Oc1ccc(Cl)cc1Cl,inactive,
COc1cc(C(=O)NC2CCCNC2)cc(OC)c1OC (stereo not given),inactive,
O=C(c1ccccc1)c1cccc(O)c1,55.3 µM (active),
C=CC(C)(CCC=C(C)C)OC(=O)C(C)C (stereo not given),inactive,
O=C(O)CCCCCCCCCC(=O)O,inactive,
CC(=O)SC[C@@H](C)C(=O)N1CCC[C@H]1C(=O)N[C@@H](Cc1ccccc1)C(=O)O,inactive,
NNC(=O)CCCCC(=O)NN,inactive,
CCO[Si](CC(C)C)(OCC)OCC,9.69 µM (active),
Cc1cc(=O)oc2cc(O[C@@H]3SC[C@@H](O)[C@H](O)[C@H]3O)ccc12,inactive,
COC(=O)/C=C(\C)CCC=C(C)C,61.1 µM (active),
O=C(O)Cc1c(Cl)ccc(Cl)c1Cl,inactive,
COc1cnc(NS(=O)(=O)c2ccc(N)cc2)nc1,inactive,

Compound,Potency,activation
O=C(OOC(=O)c1ccccc1)c1ccccc1,inactive,
CCCCCCCCCCCBr,inactive,
COC(=O)c1cc(Cl)c(NC(C)=O)cc1OC,inactive,
CC(=O)c1c(C)cc(C(C)(C)C)cc1C,inactive,
N=C(N)N,inactive,
Cc1ccccc1C#N,inactive,
Cc1ccc(N)nc1,inactive,
CC(=O)SCC(CC(=O)c1ccc(C)cc1)C(=O)O (stereo not given),inactive,
CC1(C)CC(N)CC(C)(C)N1,inactive,
CCC(=O)OCCOc1ccccc1,inactive,
CCCCC(CC)COC(=O)CC#N (stereo not given),2.73 µM (active),
CC1=C(O)C(=O)CO1,inactive,
CN1C(CCl)Nc2cc(Cl)c(S(N)(=O)=O)cc2S1(=O)=O (stereo not given),inactive,
COc1ccc(Cl)cc1C,inactive,
C=CCON/C(CCC)=C1\C(=O)CC(C)(C)C(C(=O)OC)=C1O,inactive,
NC[C@H]1O[C@H](O[C@H]2[C@H](O)[C@@H](O[C@H]3O[C@H](CO)[C@@H](O)[C@H](N)[C@H]3O)[C@H](N)C[C@@H]2N)[C@H](N)[C@@H](O)[C@@H]1O,,-6.93% [at 19 µM]
CCCC(C)C(O)CC (stereo not given),inactive,
COCc1nnc(-c2ccc[n+]([O-])c2)n1-c1c(Cl)c(Cl)cc2[nH]c(=O)c(=O)[nH]c12,inactive,
CC(=O)OC1CCC(C(C)(C)C)CC1 (stereo not given),inactive,
C/C=C/C(=O)CCCC,inactive,

# From PubChem BioAssay (Tox21)
